# Laboratory results as given in PubChem BioAssay (Tox21).
# Values joined by “and” are separate entries in the source; they are usually repeats but may differ in a detail not shown here. Equal entries are not always repeated. Inconclusive results are not listed. Entries that show only a call come without a potency. Where a structure was tested more than once in an assay, its records may differ in their call. Active and inactive are the calls of the source. Unless noted, calls come from the whole dose curve; as a rule, active = well fitted curve in the direction sought with a large enough effect in the repeat runs; inconclusive = weak or mixed curves; inactive = no such curve, though single readings can be large; an effect the other way counts as inactive or inconclusive.
# Tests used:
# [1] = qHTS assay to test for compound auto fluorescence at 535 nm (green) in HEK293 cells (AID 720680)
# [2] = qHTS assay to test for compound auto fluorescence at 460 nm (blue) in HEK293 cell free culture (AID 720681)
# Summary of the method: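 Test compounds were pinned into cell-free culture medium (DMEM with 10% FBS) and fluorescence was read directly at Ex/Em 405/460 nm. Signals were expressed as fluorescence equivalents of triamterene, with DMSO vehicle as control.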
# [3] = qHTS assay to test for compound auto fluorescence at 535 nm (green) in HEK293 cell free culture (AID 720682)
# Summary of the method: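 Measurement is a direct plate read of green fluorescence (485 nm in, 535 nm out) after compound addition to serum-supplemented DMEM lacking cells, with fluorescein used to express intensities.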
# [4] = qHTS assay to test for compound auto fluorescence at 590 nm (red) in HEK293 cell free culture (AID 720683)
# Summary of the method: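 Tox21 10K library compounds were pinned into cell-free DMEM with 10% FBS and fluorescence was read at excitation 540 nm. Activity is expressed as Rose Bengal sodium equivalency.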
# [5] = qHTS assay to test for compound auto fluorescence at 590 nm (red) in HepG2 cell free culture (AID 720684)
# Summary of the method: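 Ex 540 / Em 590 nm read of compound in cell-free MEM (10% FBS). Rose Bengal sodium reference.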
# [6] = qHTS assay to test for compound auto fluorescence at 460 nm (blue) in HepG2 cell free culture (AID 720685)
# Summary of the method: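 Cell-free plates of MEM plus 10% FBS received 23 nL compound or DMSO vehicle; blue-channel (405/460 nm) intensity scored against triamterene as reference fluorophore.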
# [7] = qHTS assay to test for compound auto fluorescence at 535 nm (green) in HepG2 cell free culture (AID 720686)
# [8] = qHTS assay to test for compound auto fluorescence at 460 nm (blue) in HepG2 cells (AID 720687)
# Summary of the method: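 Cells (2,000/well in MEM with 10% FBS) attached overnight at 37 C, then were exposed to compound or DMSO for 1 hr at 37 C, 5% CO2. Fluorescence read at Ex/Em 405/460 nm, expressed as triamterene-equivalent signal.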
# [9] = target: Glucocorticoid receptor (Homo sapiens) (UniProt P04150); assay: qHTS assay to identify small molecule agonists of the glucocorticoid receptor (GR) signaling pathway (AID 720691; active = well fitted activation curve with a large enough effect in the signal ratio in the repeat runs, not every such curve was filed as active; the % refers to the signal ratio)
# Sequence of Glucocorticoid receptor (Homo sapiens) (P04150 whole entry, looked up): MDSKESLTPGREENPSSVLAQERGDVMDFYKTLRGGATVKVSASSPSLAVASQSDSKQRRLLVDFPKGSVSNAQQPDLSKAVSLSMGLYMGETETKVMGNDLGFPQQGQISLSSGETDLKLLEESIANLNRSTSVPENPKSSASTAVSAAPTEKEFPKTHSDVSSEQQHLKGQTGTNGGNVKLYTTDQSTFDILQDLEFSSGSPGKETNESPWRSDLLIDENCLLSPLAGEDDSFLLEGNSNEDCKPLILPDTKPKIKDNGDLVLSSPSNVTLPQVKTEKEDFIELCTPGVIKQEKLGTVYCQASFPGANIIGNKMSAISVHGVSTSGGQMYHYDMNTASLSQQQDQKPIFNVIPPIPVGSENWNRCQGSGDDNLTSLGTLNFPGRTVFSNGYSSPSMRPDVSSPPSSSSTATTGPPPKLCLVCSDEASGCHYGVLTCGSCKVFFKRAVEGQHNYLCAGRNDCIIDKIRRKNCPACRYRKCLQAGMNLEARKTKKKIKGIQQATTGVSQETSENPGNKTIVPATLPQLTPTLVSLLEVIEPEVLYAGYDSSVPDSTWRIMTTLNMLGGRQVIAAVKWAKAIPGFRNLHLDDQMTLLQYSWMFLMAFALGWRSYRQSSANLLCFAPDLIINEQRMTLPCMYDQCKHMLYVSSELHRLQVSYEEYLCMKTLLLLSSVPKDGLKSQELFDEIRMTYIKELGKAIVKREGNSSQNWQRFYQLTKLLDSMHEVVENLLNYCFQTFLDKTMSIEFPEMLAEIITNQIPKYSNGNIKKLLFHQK
# Summary of the method: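 Compounds in DMSO, alongside positive controls, were added to GR-bla HeLa reporter cells and incubated 18 h at 37 C; GRE-driven beta-lactamase was detected by fluorescence after 2 h with FRET substrate at room temperature.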
# [10] = target: Glucocorticoid receptor (Homo sapiens) (UniProt P04150); assay: qHTS assay to identify small molecule antagonists of the glucocorticoid receptor (GR) signaling pathway (AID 720692; active = well fitted inhibition curve with a large enough effect in the signal ratio in the repeat runs, not every such curve was filed as active; the % refers to the signal ratio; note: potency is the fitted concentration of half-maximal effect)
# Summary of the method: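 In a 1536-well cell format, compounds were added 4 h after seeding GR-bla HeLa cells, together with dexamethasone at 5 nM final; reporter activity was measured by FRET-substrate fluorescence following 18 h at 37 C.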
# [11] = qHTS assay to identify small molecule antagonists of the glucocorticoid receptor (GR) signaling pathway - cell viability counter screen (AID 720693); note: nearly all actives have a fitted effect of over 55% in size
# [12] = qHTS assay for identifying genotoxic compounds that show differential cytotoxicity against isogenic chicken DT40 cell lines with known DNA damage response pathways - wild type cell line (AID 743012); note: nearly all actives have a fitted effect of over 60% in size; note: potency is the fitted concentration of half-maximal effect
# Summary of the method: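 Viability of DNA repair-proficient chicken DT40 cells was assessed by CellTiter-Glo luminescence following 40 h compound exposure at 37 C/5% CO2.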
# [13] = qHTS assay for identifying genotoxic compounds that show differential cytotoxicity against isogenic chicken DT40 cell lines with known DNA damage response pathways - Rev3 mutant cell line (AID 743014); note: nearly all actives have a fitted effect of over 55% in size; note: potency is the fitted concentration of half-maximal effect
# [14] = qHTS assay for identifying genotoxic compounds that show differential cytotoxicity against isogenic chicken DT40 cell lines with known DNA damage response pathways - Rad54/Ku70 mutant cell line (AID 743015); note: nearly all actives have a fitted effect of over 60% in size; note: potency is the fitted concentration of half-maximal effect
# [15] = qHTS assay to identify small molecule antagonists of the androgen receptor (AR) signaling pathway - cell viability counter screen (AID 743033; note: nearly all actives have a fitted effect of over 45% in size)
# [16] = qHTS assay to identify small molecule antagonists of the androgen receptor (AR) signaling pathway using the MDA cell line - cell viability counter screen (AID 743041; note: nearly all actives have a fitted effect of over 45% in size)
# Summary of the method: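 In this qHTS counter assay, fluorescence intensity after CellTiter-Fluor addition indicated viability of MDA-kb2 AR-luc cells given compounds and R1881 for 16 h at 37C.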
# [17] = target: Androgen receptor (Homo sapiens) (UniProt P10275); assay: qHTS assay to identify small molecule antagonists of the androgen receptor (AR) signaling pathway (AID 743035; active = well fitted inhibition curve with a large enough effect in the signal ratio in the repeat runs, not every such curve was filed as active; the % refers to the signal ratio)
# Sequence of Androgen receptor (Homo sapiens) (P10275 whole entry, looked up): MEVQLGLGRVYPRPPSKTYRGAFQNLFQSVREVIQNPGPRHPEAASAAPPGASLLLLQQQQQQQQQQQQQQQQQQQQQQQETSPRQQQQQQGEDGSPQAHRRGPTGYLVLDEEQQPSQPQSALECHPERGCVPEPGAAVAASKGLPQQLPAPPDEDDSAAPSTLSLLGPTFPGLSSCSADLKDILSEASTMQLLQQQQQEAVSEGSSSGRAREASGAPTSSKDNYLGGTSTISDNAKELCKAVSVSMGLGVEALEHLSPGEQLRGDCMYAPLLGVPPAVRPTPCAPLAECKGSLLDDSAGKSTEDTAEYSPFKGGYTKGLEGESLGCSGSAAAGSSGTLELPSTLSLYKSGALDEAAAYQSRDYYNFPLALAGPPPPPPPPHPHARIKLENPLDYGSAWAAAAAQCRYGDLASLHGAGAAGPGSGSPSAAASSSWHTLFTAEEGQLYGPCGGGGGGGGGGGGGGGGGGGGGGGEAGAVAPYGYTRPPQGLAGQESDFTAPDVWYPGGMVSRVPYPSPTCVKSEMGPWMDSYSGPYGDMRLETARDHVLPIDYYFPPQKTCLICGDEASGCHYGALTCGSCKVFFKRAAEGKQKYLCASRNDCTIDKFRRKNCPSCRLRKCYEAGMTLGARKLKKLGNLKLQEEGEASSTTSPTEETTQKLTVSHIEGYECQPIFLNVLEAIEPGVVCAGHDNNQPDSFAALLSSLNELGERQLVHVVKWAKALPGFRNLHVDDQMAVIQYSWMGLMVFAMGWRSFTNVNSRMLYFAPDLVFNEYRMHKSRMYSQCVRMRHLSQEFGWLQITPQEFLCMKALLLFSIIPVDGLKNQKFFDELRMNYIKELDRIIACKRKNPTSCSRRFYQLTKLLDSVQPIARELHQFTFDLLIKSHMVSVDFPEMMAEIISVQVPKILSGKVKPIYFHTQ
# Summary of the method: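 Reporter HEK293 cells were exposed to compounds and R1881 overnight (16 h, 37C); beta-lactamase activity was then quantified by FRET fluorescence.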
# [18] = target: Androgen receptor (Homo sapiens) (UniProt P10275); assay: qHTS assay to identify small molecule agonists of the androgen receptor (AR) signaling pathway (AID 743036; active = well fitted activation curve with a large enough effect in the signal ratio in the repeat runs, with a control signal flat, not every such curve was filed as active; the % refers to the signal ratio)
# Summary of the method: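 Beta-lactamase under UAS control, stably integrated in HEK293 GripTite cells, reports receptor activation. After 16 h compound treatment, cells received FRET substrate for 2 h at room temperature before fluorescence reading.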
# [19] = target: Androgen receptor (Homo sapiens) (UniProt P10275); assay: qHTS assay to identify small molecule agonists of the androgen receptor (AR) signaling pathway using the MDA cell line (AID 743040; note: nearly all actives have a fitted effect of over 20% in size)
# Summary of the method: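 Cell-based luciferase reporter: MDA-kb2, MMTV promoter (AR + GR response elements). 16 h compound exposure at 37C; ONE-Glo, 30 min RT, luminescence.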
# [20] = target: Androgen receptor (Homo sapiens) (UniProt P10275); assay: qHTS assay to identify small molecule antagonists of the androgen receptor (AR) signaling pathway using the MDA cell line (AID 743042; note: nearly all actives have a fitted effect of over 55% in size)
# Summary of the method: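 MDA-kb2 cells (human breast carcinoma, stably carrying an MMTV-luciferase reporter responsive to AR and GR) were plated at 3,000 cells/well and preincubated 5 hr at 37C, then given compound plus R1881 agonist for 16 h. ONE-Glo luminescence was read.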
smiles,measurement,setting,value
CC1(C)C(=O)N(Cl)C(=O)N1Br,outcome,[1],inactive
same,outcome,[2],inactive
same,outcome,[3],inactive
same,outcome,[4],inactive
same,outcome,[5],inactive
same,outcome,[6],inactive
same,outcome,[7],inactive
same,outcome,[8],inactive
same,Potency,[9],inactive
same,Potency,[10],inactive
same,outcome,[11],inactive
same,Potency,[12],inactive
same,Potency,[13],inactive
same,Potency,[14],inactive
same,outcome,[15],inactive
same,Potency,[16],inactive
COc1cc(Cl)ccc1Cl,outcome,[1],inactive
same,outcome,[2],inactive
same,outcome,[3],inactive
same,outcome,[4],inactive
same,outcome,[5],inactive
same,outcome,[6],inactive
same,outcome,[7],inactive
same,outcome,[8],inactive
same,Potency,[9],inactive
same,Potency,[10],inactive
same,outcome,[11],inactive
same,Potency,[12],inactive
same,Potency,[13],inactive
same,Potency,[14],inactive
same,outcome,[15],inactive
same,Potency,[16],inactive
NCCCN1CCN(CCCN)CC1,outcome,[1],inactive
same,outcome,[2],inactive
same,outcome,[3],inactive
same,outcome,[4],inactive
same,outcome,[5],inactive
same,outcome,[6],inactive
same,outcome,[7],inactive
same,outcome,[8],inactive
same,Potency,[9],inactive
same,Potency,[10],inactive
same,outcome,[11],inactive
same,Potency,[12],inactive
same,Potency,[13],inactive
same,Potency,[14],inactive
same,outcome,[15],inactive
same,Potency,[17],inactive
same,outcome,[18],inactive
same,Potency,[19],inactive
same,Potency,[16],inactive
same,outcome,[20],inactive
CC(C)OC(C)C,outcome,[1],inactive
same,outcome,[2],inactive
same,outcome,[3],inactive
same,outcome,[4],inactive
same,outcome,[5],inactive
same,outcome,[6],inactive
same,outcome,[7],inactive
same,outcome,[8],inactive
same,Potency,[9],inactive
same,Potency,[10],inactive
same,outcome,[11],inactive
same,Potency,[13],inactive
same,Potency,[14],inactive
same,outcome,[15],inactive
CCCCN1C[C@H](O)[C@@H](O)[C@H](O)[C@H]1CO,outcome,[1],inactive
same,outcome,[2],inactive
same,outcome,[3],inactive
same,outcome,[4],inactive
same,outcome,[5],inactive
same,outcome,[6],inactive
same,outcome,[7],inactive
same,outcome,[8],inactive
same,Potency,[9],inactive
same,Potency,[10],inactive
same,outcome,[11],inactive
same,Potency,[12],inactive
same,Potency,[13],inactive
same,Potency,[14],inactive
same,outcome,[15],inactive
same,Potency,[16],inactive
C1CSCCS1,outcome,[1],inactive
same,outcome,[2],inactive
same,outcome,[3],inactive
same,outcome,[4],inactive
same,outcome,[5],inactive
same,outcome,[6],inactive
same,outcome,[7],inactive
same,outcome,[8],inactive
same,Potency,[9],inactive
same,Potency,[10],inactive
same,outcome,[11],inactive
same,Potency,[12],inactive
same,Potency,[13],inactive
same,Potency,[14],inactive
same,outcome,[15],inactive
same,Potency,[16],inactive
CCCCNC(=S)NCCCC,outcome,[1],inactive
same,outcome,[2],inactive
same,outcome,[3],inactive
same,outcome,[4],inactive
same,outcome,[5],inactive
same,outcome,[6],inactive
same,outcome,[7],inactive
same,outcome,[8],inactive
same,Potency,[9],inactive
same,Potency,[10],inactive
same,outcome,[11],inactive
same,Potency,[12],48.6 µM (active)
same,Potency,[13],34.4 µM (active)
same,Potency,[14],24.3 µM (active)
same,Potency,[16],inactive
CC(=O)Nc1ccc(C)c(Cl)c1,outcome,[1],inactive
same,outcome,[2],inactive
same,outcome,[3],inactive
same,outcome,[4],inactive
same,outcome,[5],inactive
same,outcome,[6],inactive
same,outcome,[7],inactive
same,outcome,[8],inactive
same,Potency,[9],inactive
same,Potency,[10],inactive
same,outcome,[11],inactive
same,Potency,[13],inactive
same,Potency,[14],inactive
same,outcome,[15],inactive
same,Potency,[16],inactive
CC(C)NCC(O)COc1ccc(CCOCC2CC2)cc1 (centres undefined),outcome,[1],inactive
same,outcome,[2],inactive
same,outcome,[3],inactive
same,outcome,[4],inactive
same,outcome,[5],inactive
same,outcome,[6],inactive
same,outcome,[7],inactive
same,outcome,[8],inactive
same,Potency,[9],inactive
same,Potency,[10],inactive
same,outcome,[11],inactive
same,Potency,[12],29.8 µM (active)
same,Potency,[14],29.8 µM (active)
same,outcome,[15],inactive
same,Potency,[16],inactive
O=[N+]([O-])c1nccn1CO[C@@H](CO)[C@H](O)CO,outcome,[1],inactive
same,outcome,[2],inactive
same,outcome,[3],inactive
same,outcome,[4],inactive
same,outcome,[5],inactive
same,outcome,[6],inactive
same,outcome,[7],inactive
same,outcome,[8],inactive
same,Potency,[9],inactive
same,Potency,[10],inactive
same,outcome,[11],inactive
same,Potency,[12],inactive
same,Potency,[13],inactive
same,outcome,[15],inactive
C[C@@H](N)C(=O)O,outcome,[1],inactive
same,outcome,[2],inactive
same,outcome,[3],inactive
same,outcome,[4],inactive
same,outcome,[5],inactive
same,outcome,[6],inactive
same,outcome,[7],inactive
same,outcome,[8],inactive
same,Potency,[9],inactive
same,Potency,[10],inactive
same,outcome,[11],inactive
same,Potency,[12],inactive
same,Potency,[13],inactive
same,Potency,[14],inactive
same,outcome,[15],inactive
same,outcome,[18],inactive
same,Potency,[19],inactive
same,Potency,[16],inactive
same,outcome,[20],inactive
COC(=O)c1ccc2cc(C(=O)OC)ccc2c1,"fluorescence, % of fluorescein",[1],-0.0047% [at 18.6 µM] (inactive)
same,"fluorescence, % of fluorescent control",[2],-0.109% [at 18.6 µM] (inactive)
same,activity change,[3],-0.0115% [at 18.6 µM] (inactive)
same,"fluorescence, % of fluorescent control",[4],0.0914% [at 18.6 µM] (inactive)
same,"fluorescence, % of Rose Bengal",[5],0.0402% [at 18.6 µM] (inactive)
same,"fluorescence, % of fluorescent control",[6],-0.114% [at 18.6 µM] (inactive)
same,"fluorescence, % of fluorescein control",[7],-0.0122% [at 18.6 µM] (inactive)
same,"fluorescence, % of fluorescent control",[8],0.0678% [at 18.6 µM] (inactive)
same,Potency,[9],inactive
same,Potency,[10],inactive
same,outcome,[11],inactive
same,Potency,[13],inactive
same,Potency,[14],inactive
same,outcome,[15],inactive
same,Potency,[16],inactive
O=C1CCC(C2CCCCC2)CC1,outcome,[1],inactive
same,outcome,[2],inactive
same,outcome,[3],inactive
same,outcome,[4],inactive
same,outcome,[5],inactive
same,outcome,[6],inactive
same,outcome,[7],inactive
same,outcome,[8],inactive
same,Potency,[9],inactive
same,Potency,[10],inactive
same,outcome,[11],inactive
same,Potency,[12],inactive
same,Potency,[13],inactive
same,outcome,[15],inactive
same,Potency,[16],inactive
CC(C)C1=CC2=CC[C@@H]3[C@](C)(CCC[C@@]3(C)C(=O)O)[C@H]2CC1,outcome,[1],inactive
same,outcome,[2],inactive
same,outcome,[3],inactive
same,outcome,[4],inactive
same,outcome,[5],inactive
same,outcome,[6],inactive
same,outcome,[7],inactive
same,outcome,[8],inactive
same,Potency,[9],inactive
same,Potency,[10],inactive and 54.9 µM (active)
same,outcome,[11],inactive
same,Potency,[12],inactive
same,Potency,[13],inactive
same,outcome,[15],inactive
same,Potency,[16],inactive
O=C(O[C@@H](C(=O)O)[C@@H](OC(=O)c1ccccc1)C(=O)O)c1ccccc1,outcome,[1],inactive
same,outcome,[2],inactive
same,outcome,[3],inactive
same,outcome,[4],inactive
same,outcome,[5],inactive
same,outcome,[6],inactive
same,outcome,[7],inactive
same,outcome,[8],inactive
same,Potency,[9],inactive
same,Potency,[10],inactive
same,outcome,[11],inactive
same,Potency,[12],inactive
same,Potency,[13],inactive
same,Potency,[16],inactive
CCCNC(C)(C)COC(=O)c1ccccc1,outcome,[1],inactive
same,outcome,[2],inactive
same,outcome,[3],inactive
same,outcome,[4],inactive
same,outcome,[5],inactive
same,outcome,[6],inactive
same,outcome,[7],inactive
same,outcome,[8],inactive
same,Potency,[9],inactive
same,Potency,[10],inactive
same,outcome,[11],inactive
same,Potency,[12],inactive
same,outcome,[15],inactive
same,Potency,[16],inactive
